# Results filed as inconclusive are left out. Values without a mark were called inactive. Activity calls are given as the source filed them. Calls follow the shape of the dose curve; as a rule, active = well fitted cell-killing curve with a large enough effect in the repeat runs; inconclusive = weak or mixed curves, or effect the other way; inactive = flat fitted curve, though single readings scatter.
# Assay: qHTS assay to identify small molecule antagonists of the androgen receptor (AR) signaling pathway using the MDA cell line in the presence of 0.5 nM R1881 - cell viability counter screen (AID 1259242); also: nearly all actives have a fitted effect of over 45% in size
# Conditions: MDA-kb2 viability, CellTiter-Fluor protease fluorescence, 16 h; series mostly up to 92.4 µM; viability change, negative = cytotoxic: at the top concentration
# Text: U.S. Tox21 Program National Center for Advancing Translational Sciences [NCATS] NIH Chemical Genomics Center [NCGC] U.S. Environmental Protection Agency [EPA] National Institutes of Environmental Health Sciences [NIEHS] National Toxicology Program [NTP] U.S. Food and Drug Administration [FDA] Tox21 Assay Overview: Androgen receptor (AR) is an important member of the nuclear receptor family. Its signaling plays a critical role in AR-dependent prostate cancer and other androgen related diseases. Considerable attention has been given in the past decades to develop methods to study and screen for the environmental chemicals that have the potential to interfere with metabolic homeostasis, reproduction, developmental and behavioral functions. Therefore AR binding assay for screening androgen antagonists can be used to identify potential endocrine disruptors. MDA-kb2 cells (from ATCC, deposited by Wilson et al.) were used to screen for AR inhibitors against Tox21 compound libraries. These cells are human breast carcinoma cells that were stably transfected with a luciferase reporter gene under control of the MMTV promoter that contains response elements for both androgen receptor (AR) and glucocorticoid receptor (GR). The current screening for identification of AR inhibitors against Tox21 libraries used lower concentration of (0.5 nM) R1881 as a stimulator. The cytotoxicity of the Tox21 compound libraries against MDA-kb2 cell line was tested by measuring live-cell protease activity using CellTiter-Fluor assay in the same wells.
# Tox21 Assay Protocol Summary: MDA-kb2 cells (cells cultured without CO2) were dispensed at 3,000 cells/well in 4 uL of culture medium into white wall/solid-bottom 1536-well plates (Corning Life Sciences, Corning, NY) using a Multidrop Combi (ThermoFisher Scientific, Waltham, MA) dispenser. After the assay plates were incubated at a 37C and 0% CO2 for 5 hr, 23 nL of compounds dissolved in DMSO, positive controls or DMSO only was transferred to the assay plate by a Pintool station (Kalypsys, San Diego, CA). The transfer of compounds was followed by the addition of 1 uL of 0.5 nM (final concentration) agonist (R1881)/culture medium using a Flying Reagent Dispenser (FRD, Aurora Discovery, San Diego, CA). The plates were incubated at 37C and 0% CO2 for 16 hr. For cytotoxicity assay, 1 uL of CellTiter-Fluor reagent (Promega Corporation, Madison, WI) was added to each well using the FRD and after 30 min incubation at 37C and 0% CO2, The fluorescence intensity was measured using ViewLux plate reader (PerkinElmer, Shelton, CT).
# % is scaled to controls: 0 for no effect and ±100 for the full control effect; potency is read from the fitted curve at half-maximal effect.
SMILES,"viability change, negative = cytotoxic",Potency
CCN(CC)CCN1C(=O)CN=C(c2ccccc2F)c2cc(Cl)ccc21,-2.56% [at 42.5 µM],
CC(Cc1ccc(OCC(=O)O)cc1)NCC(O)c1csc(C(F)(F)F)n1 (stereo not given),1.2%,
O.O.O.O.O.O.O.O=S(=O)([O-])[O-].[Co+2],5.39%,
O=C(Nc1ccc(F)cc1F)c1cccnc1Oc1cccc(C(F)(F)F)c1,2.47%,
COc1cnc(OC)n2nc(NS(=O)(=O)c3c(OCC(F)F)cccc3C(F)(F)F)nc12,-4.04%,
CC(C)c1c(CN(C)C(C)Cc2ccccc2)n(C)n(-c2ccccc2)c1=O (stereo not given),-1.11% [at 42.5 µM],
O=c1[nH]c(Cl)c(Cl)cc1Cl,5.93%,
CCC1COC(Cn2cncn2)(c2ccc(Cl)cc2Cl)O1 (stereo not given),2.62%,
Nc1cc(Cl)ccc1Cl,2.88%,
CCNS(=O)(=O)C(F)(F)C(F)(F)C(F)(F)C(F)(F)C(F)(F)C(F)(F)C(F)(F)C(F)(F)F,-1.66%,
Oc1cccc(Cl)c1Cl,3.27%,
CC1(C)[C@H](/C=C2\CCSC2=O)[C@@H]1C(=O)OCc1coc(Cc2ccccc2)c1,0.12%,
BrCC(Br)(Br)Br,-4.54%,
CSSC,-10.8%,
CCCCCCC[CH2][Sn]([Cl])([Cl])[CH2]CCCCCCC,-5.63%,
N#Cc1c[nH]cc1-c1cccc2c1OC(F)(F)O2,-1.68%,
O=C1C[C@@H]2OCC=C3CN4CC[C@]56c7ccccc7N1[C@H]5[C@H]2[C@H]3C[C@H]46,-6.6% [at 42.5 µM],
O=[N+]([O-])C(Br)Br,-1.29%,
c1ccc(N=NNc2ccccc2)cc1,,inactive
O=C(Cl)c1ccccc1F,2.22%,

SMILES,"viability change, negative = cytotoxic",Potency
COC(=O)C(C)N(C(=O)c1ccco1)c1c(C)cccc1C (stereo not given),0.963%,
CN,0.458%,
Clc1ccc(C2(Cn3cncn3)OCCO2)c(Cl)c1,3.5%,
Clc1c(Cl)c(Cl)c(Cl)c(Cl)c1Cl,0.413% [at 8.39 µM],
CCCCn1cc[n+](C)c1 (tested in a mixture with another compound),-2.29%,
ClCBr,1.43%,
O=S(=O)(O)F,3.98%,
CCOP(=O)(OCC)Oc1cc(C)nc(C(C)C)n1,0.134%,
CCCCCCCc1ccc(O)cc1,7.18%,
C[C@]12C/C(=C/O)C(=O)C[C@@H]1CC[C@@H]1[C@@H]2CC[C@@]2(C)[C@H]1CC[C@]2(C)O,,inactive
C=CCOC(=O)c1ccccc1N,1.22%,
Nc1ccc(Cl)cc1C(=O)c1ccccc1F,-7.46% [at 42.5 µM],
O=c1c2ccccc2c(=O)c2c1cc(Cl)c1[nH]c3c([nH]c12)c(Cl)cc1c(=O)c2ccccc2c(=O)c13,1.14%,
CC(C)C(Nc1ccc(C(F)(F)F)cc1Cl)C(=O)OC(C#N)c1cccc(Oc2ccccc2)c1 (stereo not given),-1.86%,
C#CC1(O)CCCCC1,2.66%,
ClC1(Cl)C2(Cl)C3(Cl)C4(Cl)C(Cl)(Cl)C5(Cl)C3(Cl)C1(Cl)C5(Cl)C24Cl (stereo not given),-2.39%,
C=C(C)C(=O)[O][Sn]([CH2]CCC)([CH2]CCC)[CH2]CCC,,545 nM (active)
ClC1=C(Cl)[C@]2(Cl)[C@H]3[C@H]([C@@H]4C=C[C@H]3C4)[C@@]1(Cl)C2(Cl)Cl,0.0557%,
C#CCC1=C(C)C(OC(=O)C2C(C=C(C)C)C2(C)C)CC1=O (stereo not given),4.24%,
CC1CN1 (stereo not given),-0.754%,

# From PubChem BioAssay (Tox21)
